This passage reports Potency and outcome results from PubChem BioAssay (Tox21).

Values without a mark were called inactive. Inconclusive results are not listed. Active and inactive are the calls of the source. Unless noted, calls come from the whole dose curve; as a rule, active = well fitted curve in the direction sought with a large enough effect in the repeat runs; inconclusive = weak or mixed curves; inactive = no such curve, though single readings can be large; an effect the other way counts as inactive or inconclusive.

A short description of assay [1]: qHTS assay to identify small molecule antagonists of the estrogen receptor alpha (ER-alpha) signaling pathway using the BG1 cell line in the presence of 0.1 nM 17-beta-estradiol - cell viability counter screen (AID 1259241). Note: nearly all actives have a fitted effect of over 40% in size. Put shortly:
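VM7Luc4E2 cells (endogenous ER-alpha, 4×ERE-luciferase), hormone-starved 5 days in charcoal-stripped FBS, were treated with compounds plus 0.1 nM 17beta-estradiol for 22 hr at 37C; viability read in same wells as CellTiter-Fluor live-cell protease fluorescence.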

Assay [2] is described as follows: qHTS assay to identify small molecule antagonists of the androgen receptor (AR) signaling pathway using the MDA cell line in the presence of 0.5 nM R1881 - cell viability counter screen (AID 1259242). Note: nearly all actives have a fitted effect of over 45% in size. The gist of the method: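 Live-cell protease fluorescence, CellTiter-Fluor, 30 min at 37C. Cells: MDA-kb2, 3,000/well, preincubated 5 hr. Compounds plus 0.5 nM R1881 final, 16 hr, 37C, 0% CO2.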
(In general: Quantitative high-throughput screening tests each substance at several concentrations.)

Assay [3] deals with Androgen receptor (Homo sapiens) (UniProt P10275). In words: qHTS assay to identify small molecule antagonists of the androgen receptor (AR) signaling pathway using the MDA cell line in the presence of 0.5 nM R1881 (AID 1259243). Note: nearly all actives have a fitted effect of over 50% in size. Note: potency is the fitted concentration of half-maximal effect. Put shortly:
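MDA-kb2, MMTV-luc (AR/GR elements); 3,000 cells/well; cpd + 0.5 nM R1881 final; 16 hr 37C, 0% CO2; ONE-Glo 30 min RT; luminescence.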

Assay [4] concerns the target Estrogen receptor (Homo sapiens) (UniProt P03372). In words: qHTS assay to identify small molecule antagonists of the estrogen receptor alpha (ER-alpha) signaling pathway using the BG1 cell line in the presence of 0.1 nM 17-beta-estradiol (AID 1259244). Note: nearly all actives have a fitted effect of over 50% in size. Note: potency is the fitted concentration of half-maximal effect. Put shortly:
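Luminescence after ONE-Glo (30 min, room temperature) measured ERE-luciferase activity in VM7Luc4E2 cells treated 22 h with compound and 0.1 nM final 17beta-estradiol as stimulator.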

Assay [5] can be described thus: qHTS assay to identify small molecule HDAC inhibitors (AID 1259364). Note: potency is the fitted concentration of half-maximal effect.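 Note: wild-type HCT-116 cells with endogenous class I/II HDAC activity; nearly all actives have a fitted effect of over 45% in size.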 Put shortly:
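HCT-116 (wild type), 1,500 cells/well, overnight; compound 2 hr 37C 5% CO2; HDAC-Glo I/II reagent 30 min RT; luminescence readout.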

Assay [6] can be described thus: qHTS assay to identify small molecule HDAC inhibitors - cell viability counter screen (AID 1259365). Note: series mostly up to about 92 µM; nearly all actives have a fitted effect of over 50% in size. The gist of the method: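 Wild-type HCT-116 cells were seeded at 1,500 per well, incubated overnight at 37 C, then exposed to compounds in DMSO for 2hr. Viability was read by CellTiter-Glo luminescence after 30min at room temperature.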
Assay [7] in a line: qHTS assay to identify small molecule agonists of the sonic hedgehog signaling (Shh) pathway - cell viability counter screen (AID 1259366). Note: nearly all actives have a fitted effect of over 50% in size. Put shortly:
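NIH/3T3-derived 3T3 Gli1-Luc cells (stable Gli1-responsive firefly luciferase reporter) were seeded, rested 4 hr at 37 C/5% CO2, then exposed to compounds in DMSO for 24 hr; viability was read by CellTiter-Fluor fluorescence in the same wells.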

A short description of assay [8]: qHTS assay to identify small molecule antagonists of the sonic hedgehog signaling (Shh) pathway - cell viability counter screen (AID 1259367). Note: nearly all actives have a fitted effect of over 55% in size. Put shortly: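 Viability was read by CellTiter-Fluor fluorescence in the same wells, reagent added 23 hr into compound treatment and incubated 1 hr at 37C. The 3T3 Gli1-Luc reporter cells (2,000/well) received conditioned medium after compound and ran 24 hr.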

Assay [9] can be described thus: qHTS assay to identify small molecule agonists of the sonic hedgehog signaling (Shh) pathway (AID 1259368; calls by dose curve; note: series mostly up to about 92 µM; nearly all actives have a fitted effect of over 15% in size). The gist of the method:
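Read-out: firefly luciferase luminescence from a Gli1 response element reporter stably integrated in NIH/3T3-derived 3T3Gli1-Luc cells, measured 30 min at room temperature after reagent addition. Compound exposure lasted 24 hr at 37 C, 5% CO2.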

Assay [10] can be described thus: qHTS assay to identify small molecule phospholipidosis (PLD) inducers (AID 1259344; active = well fitted curve in the direction sought with a large enough effect; an effect the other way counts as inactive or inconclusive). The gist of the method:
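Phospholipid accumulation was scored by imaging: fixed, Hoechst-counterstained HepG2 cells stained with LipidTOX Red after 24 h compound exposure at 37 C. Read-outs were pit count and pit intensity per well or per cell, with amiodarone and DMSO controls.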

Chain of Estrogen receptor (Homo sapiens) (P03372 whole entry, looked up): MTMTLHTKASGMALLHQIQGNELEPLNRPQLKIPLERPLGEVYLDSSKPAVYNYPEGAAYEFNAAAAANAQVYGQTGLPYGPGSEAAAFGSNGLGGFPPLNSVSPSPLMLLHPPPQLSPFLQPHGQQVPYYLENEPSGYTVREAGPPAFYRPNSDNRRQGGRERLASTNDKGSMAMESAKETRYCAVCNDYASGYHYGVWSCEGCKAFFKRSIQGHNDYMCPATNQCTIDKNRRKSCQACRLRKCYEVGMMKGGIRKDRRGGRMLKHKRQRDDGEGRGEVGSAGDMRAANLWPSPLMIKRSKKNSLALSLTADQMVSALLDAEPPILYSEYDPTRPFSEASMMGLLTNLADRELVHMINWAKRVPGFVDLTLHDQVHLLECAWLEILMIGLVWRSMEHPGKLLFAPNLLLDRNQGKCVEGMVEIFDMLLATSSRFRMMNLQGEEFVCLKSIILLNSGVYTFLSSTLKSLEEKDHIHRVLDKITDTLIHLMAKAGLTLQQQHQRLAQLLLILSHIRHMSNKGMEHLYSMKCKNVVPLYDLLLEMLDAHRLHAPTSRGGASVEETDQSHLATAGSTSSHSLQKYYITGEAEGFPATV
Chain of Androgen receptor (Homo sapiens) (P10275 whole entry, looked up): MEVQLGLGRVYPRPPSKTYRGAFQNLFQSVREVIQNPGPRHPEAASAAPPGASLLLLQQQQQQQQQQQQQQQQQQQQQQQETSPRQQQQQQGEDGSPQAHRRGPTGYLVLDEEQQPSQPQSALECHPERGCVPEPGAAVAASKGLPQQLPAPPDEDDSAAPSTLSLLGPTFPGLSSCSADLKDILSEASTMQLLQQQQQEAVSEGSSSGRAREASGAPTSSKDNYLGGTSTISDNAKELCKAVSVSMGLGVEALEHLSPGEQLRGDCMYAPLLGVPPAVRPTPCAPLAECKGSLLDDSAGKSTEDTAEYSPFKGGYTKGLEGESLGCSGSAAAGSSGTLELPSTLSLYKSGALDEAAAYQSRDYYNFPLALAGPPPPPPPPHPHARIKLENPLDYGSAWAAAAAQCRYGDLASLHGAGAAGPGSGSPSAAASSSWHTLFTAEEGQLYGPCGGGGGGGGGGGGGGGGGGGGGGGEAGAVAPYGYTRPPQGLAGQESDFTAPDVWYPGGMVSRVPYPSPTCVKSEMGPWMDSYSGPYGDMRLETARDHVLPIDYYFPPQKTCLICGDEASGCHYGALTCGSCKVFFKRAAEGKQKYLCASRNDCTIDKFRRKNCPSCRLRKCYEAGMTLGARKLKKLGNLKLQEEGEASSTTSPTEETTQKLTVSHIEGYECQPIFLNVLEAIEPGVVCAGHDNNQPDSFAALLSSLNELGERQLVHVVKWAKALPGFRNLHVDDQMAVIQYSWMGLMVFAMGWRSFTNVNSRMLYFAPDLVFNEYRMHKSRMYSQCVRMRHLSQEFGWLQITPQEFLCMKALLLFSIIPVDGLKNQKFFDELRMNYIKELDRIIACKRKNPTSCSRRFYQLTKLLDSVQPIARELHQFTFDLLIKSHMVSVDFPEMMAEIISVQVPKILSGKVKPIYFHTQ

On to `CN1CCN(C2=Nc3cc(F)ccc3Cc3ccccc32)CC1`, for which the Potency result in assay [1], in [4], in assay [5], in assay [7], in assay [8] and in [9] was “inactive” in each case. For the same molecule, the outcome in assay [2] and in assay [6] was inactive. The Potency in assay [3] is 16.8 µM (active).
Regarding `CCc1cc2cc(OC)c(OC)cc2c(Cc2ccccc2)n1`, the Potency result in assay [1], in assay [5], in assay [7], in [8] and in assay [9] was “inactive” in each case. Also, the result in assay [2] and in [6] was inactive. Besides, the Potency in assay [3] is 4.22 µM (active).
On to `CCCCCCn1c(=O)c2c(ncn2C)n(C)c1=O`, for which the Potency result in assay [1], in assay [3], in [4], in assay [5], in assay [7] and in [8] was “inactive” throughout. Moreover, the Potency result in assay [9] was “inactive”. Moreover, the result in assay [2] and in [6] was inactive.
Take `Cn1cnc2c(F)c(Nc3ccc(Br)cc3Cl)c(C(=O)NOCCO)cc21`: the Potency entry in assay [1], in assay [5], in assay [8] and in [9] was “inactive” each time. Further, the result in assay [2], in [10] and in assay [6] was inactive. Besides, the Potency in [3] is 5.96 µM (active).
As to `Cc1cc(S(=O)(=O)O)c(N)cc1Cl`, the Potency result in assay [1], in [3], in assay [4], in assay [5], in [7] and in assay [8] was “inactive” in each case. Moreover, in assay [9], the Potency entry is “inactive”. Further, the result in assay [2] and in assay [6] was inactive.
In the case of `CCCC(CCC)(C(=O)OCC)C(=O)OCC`, the Potency entry in assay [1], in assay [3], in assay [4], in assay [5], in [7] and in assay [8] was “inactive” each time. Moreover, the Potency entry in [9] is “inactive”. Further, the result in assay [2] and in [6] was inactive.
Turning to `CC1(O)CSC(C)(O)CS1` (stereo unspecified), the Potency result in assay [1], in assay [3], in assay [4], in assay [7], in [8] and in [9] was “inactive” each time. Besides, the outcome in assay [2] and in assay [6] was inactive. Moreover, the Potency in assay [5] was 21.7 µM (active).
For `CCCCCOc1ccc(C2SC(=O)NC2=O)cc1OCC` (stereo unspecified), the Potency entry in assay [1], in assay [3], in [4], in assay [5], in [7] and in [8] was “inactive” in each case. Moreover, the outcome in assay [2], in assay [10] and in [6] was inactive.
Turning to `CC(=O)OC(C)OC(C)=O`, the Potency result in assay [1], in [3], in [5], in assay [7] and in assay [9] was “inactive” throughout. The outcome in [2] and in assay [6] was inactive.
`CN(C)Cc1ccccc1`: the Potency entry in assay [1], in assay [3], in assay [5], in assay [7], in assay [8] and in assay [9] was “inactive” in each case. Further, the outcome in [2], in assay [10] and in [6] was inactive.
For `CC(C)CCCCCCc1ccc(OCCOCCO)cc1`, the Potency entry in [1], in assay [3], in [4], in assay [5], in assay [7] and in [8] was “inactive” each time. Also, the Potency result in [9] was “inactive”. Besides, the result in assay [2] and in [6] was inactive.
On to `OCCN(CCO)CCN(CCO)CCO`, for which the Potency result in assay [1], in assay [3], in [4], in assay [5], in [7] and in assay [8] was “inactive” throughout. Also, the Potency entry in [9] was “inactive”. Besides, the result in assay [2] and in assay [6] was inactive.
Take `OC[C@H]1O[C@@H](O[C@H]2[C@H](O)[C@@H](O)[C@H](O)O[C@@H]2CO)[C@H](O)[C@@H](O)[C@H]1O`: the Potency result in [1], in assay [3], in assay [4], in assay [5], in [7] and in [8] was “inactive” in each case. The Potency entry in assay [9] was “inactive”. The result in assay [2] and in [6] was inactive.
As to `CC1=C2[C@H](/C=C(\C)C(=O)O)CC[C@@H](C)[C@H]2CC1`, the Potency result in assay [1], in assay [5] and in [9] was “inactive” throughout. Further, the result in assay [2] and in assay [6] was inactive. The Potency in [3] is 31.8 µM (active); in assay [4] it was 63.4 µM (active).
As for `CCC(=O)Nc1ccc(O)cc1`, the Potency entry in assay [1], in assay [4], in [5], in [7], in assay [8] and in [9] was “inactive” each time. The outcome in assay [2], in [10] and in assay [6] was inactive.
For `CNCCC(Oc1ccccc1OC)c1ccccc1` (stereo unspecified), the Potency result in assay [1], in assay [4], in [5], in assay [7], in [8] and in assay [9] was “inactive” each time. Further, the outcome in assay [2], in assay [10] and in [6] was inactive.
`COc1ccccc1N1CCN(CCCNc2cc(=O)n(C)c(=O)n2C)CC1`: the Potency result in [1], in [4], in assay [5], in assay [7], in assay [8] and in assay [9] was “inactive” throughout. Also, the result in assay [2], in [10] and in assay [6] was inactive.
As for `CC(=O)N[C@@H](CC(C)C)C(=O)O`, the Potency entry in assay [1], in assay [4], in assay [5], in assay [7], in assay [8] and in assay [9] was “inactive” each time. The result in assay [2], in assay [10] and in assay [6] was inactive.
On to `Cc1cccc(C)c1NC(=O)CN1CCCCCC1`, for which the Potency entry in assay [1], in [4], in [5], in assay [7], in [8] and in assay [9] was “inactive” throughout. Also, the outcome in assay [2], in [10] and in assay [6] was inactive.
For `FC(F)(F)C(F)(F)C(F)(F)C(F)(F)C(F)(F)C(F)(F)C(F)(F)C(F)(F)Br`, the Potency result in assay [1], in assay [4], in assay [5], in assay [7], in assay [8] and in assay [9] was “inactive” in each case. For the same molecule, the outcome in [2], in assay [10] and in [6] was inactive.
`C=Cc1ccccc1`: the Potency result in [1], in [4], in [5] and in [7] was “inactive” in each case. The outcome in [2], in [10] and in [6] was inactive.
As for `CCN(CC)CC1CCCCN1CC(=O)N1c2ccccc2C(=O)Nc2cccnc21` (stereo unspecified), the Potency result in assay [1], in assay [4], in assay [5], in assay [7] and in assay [8] was “inactive” in each case. Besides, the outcome in [2], in assay [10] and in assay [6] was inactive.
In the case of `CCCCC(=O)O[C@]1(C(=O)CO)[C@H](C)C[C@H]2[C@@H]3CCC4=CC(=O)C=C[C@]4(C)[C@@]3(F)[C@@H](O)C[C@@]21C`, the Potency entry in [1], in [4], in assay [5], in assay [7] and in [9] was “inactive” each time. Also, the outcome in assay [2], in assay [10] and in assay [6] was inactive.
Take `COc1ccccc1OCC(O)COC(N)=O` (stereo unspecified): the Potency entry in [1], in assay [4], in assay [5], in assay [7], in [8] and in [9] was “inactive” throughout. Also, the outcome in assay [2], in assay [10] and in assay [6] was inactive.
